This is a sample that favours compounds with a hit; in the whole collection about 4.1% have one here.
FMDV inh – High Throughput Screening for Foot and Mouth Disease Virus Antivirals. FMDV antiviral cell-based qHTS. Potency, µM (top dose mostly 57.9 µM), for the others: top-dose activity change, negative = inhibition, usual class: inhibitors. AID 1159524, 2015. hit rate 1.2% among 410,000; calls by dose curve; tested in HEK293T cells; note: read-out not given here; nearly all actives have a fitted effect of over 45% in size
AmpC inh no detg – qHTS Inhibitors of AmpC Beta-Lactamase (assay without detergent); P00811; AmpC nitrocefin hydrolysis, absorbance 480 nm, 0.0001% Triton; Potency, µM (titrated, usually from 57.1 µM), inactives show at the top dose activity change, negative = inhibition, most hits filed as inhibitors; hit rate 0.52% among 330,000;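 note: plate controls were no compound for no effect and no enzyme for full effect; nearly all actives have a fitted effect of over 20% in size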
Target sequence (P00811 whole entry, looked up): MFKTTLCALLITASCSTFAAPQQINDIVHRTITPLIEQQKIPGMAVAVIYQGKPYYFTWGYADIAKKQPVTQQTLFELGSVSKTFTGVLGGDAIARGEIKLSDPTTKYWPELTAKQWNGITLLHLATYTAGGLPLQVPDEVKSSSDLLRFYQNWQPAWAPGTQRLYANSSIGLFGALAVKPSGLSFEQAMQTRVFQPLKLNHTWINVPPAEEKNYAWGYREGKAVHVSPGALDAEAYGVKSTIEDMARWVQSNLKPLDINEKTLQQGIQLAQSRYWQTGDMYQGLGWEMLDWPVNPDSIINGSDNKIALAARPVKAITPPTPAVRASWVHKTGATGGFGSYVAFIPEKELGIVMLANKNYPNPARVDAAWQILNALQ
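20 mM phosphate pH 7.0 + 0.01% (detergent screen) or 0.0001% Triton X-100; 5.3 nM AmpC reagent; cpd preinc 15 min RT; nitrocefin (800 uM stock) to start; A480 q20 s × 4 min; Activity was normalised to no-enzyme and no-compound control wells.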
AMA1 RON2 block – qHTS for Inhibitors of AMA1-RON; Towards Development of Antimalarial Drug Lead: Primary Screen; Plasmodium falciparum AMA1 (3D7) - RON2 peptide interaction; Potency, µM (series often up to 58.2 µM), without a hit: at the top dose activity change, negative = inhibition, usual class: inhibitors; AlphaScreen AMA1-biotinylated RON2 peptide binding; hit rate 0.2% among 360,000;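 note: 0% = vehicle wells and -100% = peptide control; nearly all actives have a fitted effect of over 45% in size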
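AMA1 (3D7) with his tag at 25 nM final met compounds first, then biotinylated RON2 peptide at 25 nM; detection used donor plus acceptor beads, 10 µg/mL apiece, read by AlphaScreen after 30 min at room temperature.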
AmpC detergent – qHTS Inhibitors of AmpC Beta-Lactamase (assay with detergent). P00811. AmpC hydrolysis of nitrocefin, absorbance 480 nm, 0.01% Triton. Potency, µM (highest dose often 114 µM), without a hit: at the highest dose activity change, negative = inhibition, hits mostly inhibitors. hit rate 0.041% among 370,000. AID 485294, 2010;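 note: 0% = no-compound wells and -100% = no-enzyme wells; nearly all actives have a fitted effect of over 25% in size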
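AmpC (5.3 nM in the dispensed reagent) in 20 mM phosphate pH 7.0 with 0.01% (detergent screen) or 0.0001% Triton X-100 was preincubated with compounds for 15 min at room temperature. Nitrocefin was then added from an 800 uM solution, and hydrolysis was followed at 480 nm.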
Sm TGR block – qHTS Assay for the Inhibitors of Schistosoma Mansoni Peroxiredoxins; Potency, µM (doses to about 114 µM), inactives show at the top dose activity change, negative = inhibition, most hits filed as inhibitors; Schistosoma mansoni thioredoxin glutathione reductase (TGR), Q962Y6; hit rate 3% among 360,000; purified TGR, DTNB reduction, TNB absorbance 405 nm; AID 485364, 2010; note: nearly all actives have a fitted effect of over 60% in size
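First, TGR (20 nM dispensed) and NADPH were mixed with compound. Second, a 15 min room-temperature incubation followed. Third, further NADPH and then DTNB were added to start the reaction. Finally, TNB absorbance was monitored kinetically.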
Numbers without * were called inactive; ? = inconclusive; / = no result shown; ! = not active in a repeat; [ ] = another dose, or the depositor's remark. Unless noted, calls come from the whole dose curve; as a rule, active = well fitted curve in the direction sought with a large enough effect; inconclusive = small, poorly fitted or top-dose-only effect, or another doubt; inactive = no such curve, though single readings can be large; an effect the other way counts as inactive or inconclusive. Unless noted, % is set by controls: 0 for no effect and ±100 for the full control effect; potency is the fitted concentration of half-maximal effect.

SMILES	FMDV inh	AmpC inh no detg	AMA1 RON2 block	AmpC detergent	Sm TGR block
COc1ccc(C(=O)CN2CCN(c3ccc(Cl)cc3)CC2)cc1OC	?	49.6%	-8.0%	-0.3%	35.5µM*
CC(=O)Nc1cccc(C(=O)/C=C/c2ccc(Br)cc2)c1	25.1µM*	-6.6%	-10.0%	1.5%	-18.5%
CC(Cl)=CCn1c(NCCc2ccccc2)nc2c1c(=O)n(C)c(=O)n2C	12.6µM*	/	-1.9%	/	/
COc1ccc(N2CCN(c3ccc(-c4nc(-c5ccccc5)no4)cc3[N+](=O)[O-])CC2)cc1	-10.4%	/	/	-2.0%	-5.9%
CC(C)=CC1C(CO)C1(C)C (centres undefined)	-4.6%	/	/	/	/
COCCn1c(SCC(=O)Nc2ccc(OC)c(S(N)(=O)=O)c2)nc2ccccc2c1=O	7.4%	/	13.5%	/	/
O=c1[nH]c2ccc(Br)cc2o1	2.1%	/	3.8%	/	/
O=C(COc1ccc(F)cc1)Nc1ccccc1OCc1cc(=O)n2ccccc2n1	-4.1%	/	/	0.8%	5.6%
C=CCn1c(Cc2ccccc2)nc2c(cnn2-c2ccccc2)c1=O	28.2µM*	0.5%	10.3%	-5.2%	-9.0%
CC(=O)c1ccc(N2CCN(S(=O)(=O)c3ccc(-c4cnc(C5CC5)o4)cc3)CC2)cc1	31.6µM*!	-2.4%	-8.1%	-2.3%	6.8%
CCOC(=O)Cc1csc(NC(=O)COc2ccc(N(C)S(=O)(=O)c3cccs3)cc2)n1	25.1µM*	-22.7%	-4.5%	-14.0%	2.5%[11.4 µM]
CCOc1ccc(CNC(=O)c2ccccc2NC(=O)c2nsc3ccccc23)cc1	11.0%	/	/	19.1%	1.0%
O=C(Nc1ccccc1C(=O)NCCCN1CCOCC1)c1ccc(F)cc1	0.7%	-8.1%	4.6%	-10.5%	89.1µM*
NS(=O)(=O)c1ccc(O)c(N2C(=O)c3cccc4c(C(=O)c5ccccc5)ccc(c34)C2=O)c1	/	10µM*	/	-5.6%	1.7%
O=C1c2c(O)cccc2C(C2OC(CO)[C@@H](O)[C@H](O)[C@H]2O)c2cc(CO)cc(O)c21 (some centres undefined)	-24.4%	142.9%	0.9%	7.5%	39.8µM*
COc1ccc(-n2c(=O)c(CCc3ccccc3)nc3cnc(N(C)C)nc32)cc1	-0.5%	/	/	/	/
CC(=O)c1sc(NC(=O)CCS(=O)(=O)c2ccc(C)cc2)nc1C	-7.2%	-7.9%	3.0%	?	35.5µM*
Cn1c(=S)oc2ccccc21	-1.0%	-11.5%	?	1.3%	6.0%
O=C(NCc1cccs1)c1ccc(Cn2c(SCc3cccc(F)c3)nc3cccnc32)cc1	-6.9%	/	/	4.5%	1.5%
COc1ccc2c(c1)c(C(C)=O)c(C)n2CCc1ccccc1	14.1µM*	17.4%	9.8%	-7.2%	-13.9%
COc1ccccc1OCc1ccc(C(=O)NC(C)(C)C)o1	?	0.4%	7.8%	-1.8%	?
CN(C)c1cccc(C(=O)NCC2Cc3cccc(-c4cncnc4)c3O2)c1 (centres undefined)	13.0%	/	/	/	/
Cn1c(=O)c2c(nc(NCc3ccco3)n2C/C=C/c2ccccc2)n(C)c1=O	14.1µM*	12.3%	-6.2%	-15.5%	-13.4%
O=C(NC(=S)/C(=C1\CCCCCN1)[N+](=O)[O-])c1ccccc1	12.6µM*	-13.8%	-2.9%	/	/
Cc1ccc(NC(=S)c2nc3ccccc3[nH]2)c(C)c1	-52.3%	-36.0%	35.4%[11.6 µM]	-5.9%	-26.2%
SMILES	FMDV inh	AmpC inh no detg	AMA1 RON2 block	AmpC detergent	Sm TGR block
CCOc1cc(C(=O)NC(=S)Nc2cccnc2)cc(OCC)c1OCC	-5.2%	34.2%	14.1%	-9.4%	50.1µM*
Cc1ccc(N(CC(=O)Nc2ccc(C)c(F)c2)S(=O)(=O)c2c(C)n[nH]c2C)cc1	-24.8%	/	/	1.5%	11.7%
CCNc1ncc2nc(-c3ccc(OC)cc3)c(=O)n(CCC#N)c2n1	-6.5%	/	/	/	/
Cc1cc2c(cc1C)N(C(=O)CCl)CCN2C(=O)CCl	8.91µM*	/	-17.0%	/	/
O=C1COc2ccc(S(=O)(=O)N3CCCC3)cc2N1	10.5%	-11.6%	-10.1%	-6.3%	-0.9%
COCCn1c(C)cc(O)c(C(c2ccccc2Cl)N2CCN(c3ccccc3)CC2)c1=O (centres undefined)	-18.0%	/	/	-7.4%	3.16µM*
COc1ccc(Cl)cc1-n1c(C)ccc1C	-8.6%	-26.4%	-14.9%	-4.5%	50.1µM*
COc1ccc(-c2nc3cc(F)ccc3cc2CN(C(=O)c2cccc(OC)c2)C2CC2)cc1	-11.5%	/	/	/	/
COC(=O)c1ccc(CSc2nc3ccccc3c(=O)n2CC(C)C)o1	-15.4%	-12.6%	14.4%	6.2%	-19.4%
CC12CN3CC(C)(CN(C1)C3c1ccc(OCc3ccccc3)cc1)C2=O (centres undefined)	7.1%	/	/	25.1%	6.2%
C=C(C)C1CC[C@]2(CO)CC[C@@]3(C)[C@H](CCC4[C@@]5(C)CCC(O)C(C)(C)C5CC[C@@]43C)C12 (some centres undefined)	-5.0%	/	/	/	/
CC(Sc1nc2c([nH]c3ccccc32)c(=O)n1-c1ccccc1)c1ccccc1 (centres undefined)	-24.9%	/	/	5.1%	3.5%
Cc1cccn2cc(-c3cccc(NC(=O)C(C)C)c3)nc12	34.3%	/	/	18.8%	0.0%
CC(=O)Oc1cc2c(c(C)c1OC(C)=O)CC=C1[C@]3(C)CC[C@]4(C)CC[C@@](C)(C(=O)O)CC4[C@]3(C)CC[C@]12C (some centres undefined)	35.5µM*	/	/	/	/
CC1Cc2ccccc2N1C(=O)CSc1nnc2c(n1)[nH]c1ccccc12 (centres undefined)	14.1µM*	-32.0%	-4.2%	-13.2%	-15.0%
CCOc1ccccc1NC(=O)N1CC(CC)Oc2ccccc21 (centres undefined)	-13.1%	/	/	6.0%	?
CCCc1nc(SCC(=O)N2CCN(c3ccccc3)CC2)c2c(=O)n(C)c(=O)n(C)c2n1	?	-20.1%	6.3%	-2.1%	-13.3%
CCOCCc1nn2c(=O)cc(COC(=O)CNC(=O)c3cccc(C)c3)nc2s1	-8.1%	/	/	12.5%	17.5%
Cc1ccc2nc(NC(=S)NC(=O)c3ccc(OC(C)C)cc3)sc2c1	0.8%	?	23.9%	-7.2%	0.708µM*
COc1cc(CNc2nc(C)c([N+](=O)[O-])c(C)c2C#N)cc(OC)c1OC	25.1µM*	17.9%[2.29 µM]	13.1%	-14.5%	-2.8%
CCOC(=O)N1CCC(c2cc(=O)n3[nH]cc(C(=O)OC)c3n2)CC1	-0.1%	7.94µM*	7.2%	?	-0.8%
Cn1nnc2c(NCc3ccccc3)ncnc21	-5.8%	/	/	-0.8%	34.6%
CN1c2ccccc2C(C)(C)C12CCCC(=O)N2 (centres undefined)	2.2%	-27.4%	0.0%	-14.7%	20µM*
COc1ccc(C)cc1NC(=O)C1CCN(S(=O)(=O)c2ccc3c(c2)CCCN3C(C)=O)CC1	-20.1%	/	/	3.2%	7.0%

Bioassay records deposited in PubChem by National Center for Advancing Translational Sciences (NCATS).
